We go through five compounds from PubChem BioAssay (NCI).

This is part of a sample that, as a whole, favours compounds with a hit. Of some 79,000 tested, about 15% had one in any assay. Values without a mark were called inactive. Activity calls are given as the source filed them. Cut-off read from the data, not from the text of the source: active = growth inhibition above about 70%; inactive = the rest.

Experiment [1] in a line: NCI Yeast Anticancer Drug Screen. Data for the rad50 strain (AID 155).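 Note: 0% = growth of vehicle-only cultures of the same strain.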 The settings on record: S. cerevisiae rad50 strain growth inhibition, active compounds read high. Summed up: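 Relative growth inhibition (compound vs vehicle) was measured in yeast with a defined repair-gene alteration.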
Experiment [2] is described as follows: NCI Yeast Anticancer Drug Screen. Data for the mec2-1 strain (AID 157). The conditions noted are these: S. cerevisiae mec2-1 strain, active compounds read high. Summed up:
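Mutant yeast (mec2-1) grown with compound; growth inhibition relative to vehicle control reported.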

Experiment [3] is described as follows: NCI Yeast Anticancer Drug Screen. Data for the sgs1 mgt1 strain (AID 161).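 Note: 0% = growth of cultures given vehicle only.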 The conditions noted are these: S. cerevisiae sgs1 mgt1 strain, active compounds read high. The procedure, abridged:
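Growth of a repair-deficient yeast mutant was monitored after compound treatment and expressed as inhibition relative to vehicle-treated cultures.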

Experiment [4] is described as follows: NCI Yeast Anticancer Drug Screen. Data for the cln2 rad14 strain (AID 165).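 Note: 0% = growth equal to vehicle treated cultures.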 The conditions noted are these: S. cerevisiae cln2 rad14 strain, active compounds read high. The procedure, abridged:
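Readout is yeast growth inhibition versus vehicle-treated controls, using a strain with cln2 and rad14 alterations exposed to compound.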

The nature of experiment [5]: NCI Yeast Anticancer Drug Screen. Data for the bub3 strain (AID 167). The conditions noted are these: S. cerevisiae bub3 mutant strain, active compounds read high. Summed up:
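Screening used yeast with an engineered genetic alteration affecting cell cycle control. Compound-exposed cultures were compared with vehicle cultures, and reduced growth was taken as inhibition.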

Experiment [6] in a line: NCI Yeast Anticancer Drug Screen. Data for the mlh1 rad18 strain (AID 175). The conditions noted are these: S. cerevisiae mlh1 rad18 strain growth inhibition, active compounds read high. The procedure, abridged:
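Genetically defined yeast (DNA repair-deficient) exposed to compounds; growth inhibition determined relative to vehicle.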

[7] abbreviates: at 5.0 µM (retest, dose inferred, filed as 0.5).
[8] abbreviates: at 50.0 µM (retest, dose inferred, filed as 5.0).

For the compound `CCCCCCCCCCCCCCC/C([O-])=N/[N+](C)(C)CC(C)O` (stereo not given), the growth inhibition was 98% (active) in experiment [1] (setting [7]); 98% (active) in experiment [1] (setting [8]); 90.9% (active) in experiment [1] (at 50.0 µM); 99% (active) in experiment [2] (setting [7]); 98% (active) in experiment [2] (setting [8]); 91.2% (active) in experiment [2] (at 50.0 µM). Besides, the growth inhibition in experiment [3] (setting [7]) is 99% (active); in experiment [3] (setting [8]) it was 99% (active); in experiment [3] (at 50.0 µM), 92% (active); in experiment [4] (setting [7]), 99% (active); in experiment [4] (setting [8]) it was 98% (active); in experiment [4] (at 50.0 µM), 88.2% (active). The growth inhibition was 99% (active) in experiment [5] (setting [7]); 98% (active) in experiment [5] (setting [8]); 91.5% (active) in experiment [5] (at 50.0 µM); 98% (active) in experiment [6] (setting [7]); 97% (active) in experiment [6] (setting [8]); 89.9% (active) in experiment [6] (at 50.0 µM).

For `CC12CC(O)C3C(CCC4CCCCC43C)C1CC/C2=N/O` (stereo not given), the growth inhibition is 47% in experiment [1] (setting [7]); -10% in experiment [1] (setting [8]); 86.6% (active) in experiment [1] (at 50.0 µM); 45% in experiment [2] (setting [7]); 7% in experiment [2] (setting [8]); 91.2% (active) in experiment [2] (at 50.0 µM). The growth inhibition in experiment [3] (setting [7]) is 27%; in experiment [3] (setting [8]) it was 1%; in experiment [3] (at 50.0 µM) it was 93.3% (active); in experiment [4] (setting [7]), 8%; in experiment [4] (setting [8]) it was -6%; in experiment [4] (at 50.0 µM) it was 50.8%. Also, the growth inhibition in experiment [5] (setting [7]) was 10%; in experiment [5] (setting [8]), -5%; in experiment [5] (at 50.0 µM), 93.9% (active); in experiment [6] (setting [7]) it was 52%; in experiment [6] (setting [8]) it was 5%; in experiment [6] (at 50.0 µM) it was 94.6% (active).

Regarding `S=c1nc(C(c2ccccc2)c2ccccc2)[nH][nH]1`, the growth inhibition in experiment [1] (setting [7]) is -2%; in experiment [1] (setting [8]), 1%; in experiment [1] (at 50.0 µM) it was 29.1%; in experiment [2] (setting [7]) it was -1%; in experiment [2] (setting [8]), 7%; in experiment [2] (at 50.0 µM), 1.7%. Besides, the growth inhibition in experiment [3] (setting [7]) was 10%; in experiment [3] (setting [8]), 13%; in experiment [3] (at 50.0 µM) it was 40.4%; in experiment [4] (setting [7]), 0%; in experiment [4] (setting [8]), -2%; in experiment [4] (at 50.0 µM), 28.1%. For the same compound, the growth inhibition in experiment [5] (setting [7]) is 1%; in experiment [5] (setting [8]), 27%; in experiment [5] (at 50.0 µM), 11.6%; in experiment [6] (setting [7]), -3%; in experiment [6] (setting [8]), 3%; in experiment [6] (at 50.0 µM), 65.5%.

For the compound `CCN(CC)c1ccc2nc3ccc(N(CC)CC)cc3[n+](-c3ccccc3)c2c1`, the growth inhibition in experiment [1] (setting [7]) was 97% (active); in experiment [1] (setting [8]), 98% (active); in experiment [1] (at 50.0 µM) it was 92.1% (active); in experiment [2] (setting [7]), 100% (active); in experiment [2] (setting [8]), 99% (active); in experiment [2] (at 50.0 µM), 93.7% (active). For the same compound, the growth inhibition in experiment [3] (setting [7]) is 92% (active); in experiment [3] (setting [8]), 99% (active); in experiment [3] (at 50.0 µM), 98.7% (active); in experiment [4] (setting [7]), 79% (active); in experiment [4] (setting [8]), 98% (active); in experiment [4] (at 50.0 µM), 97.5% (active). For the same compound, the growth inhibition in experiment [5] (setting [7]) is 98% (active); in experiment [5] (setting [8]) it was 98% (active); in experiment [5] (at 50.0 µM), 98.7% (active); in experiment [6] (setting [7]), 99% (active); in experiment [6] (setting [8]) it was 99% (active); in experiment [6] (at 50.0 µM), 98.7% (active).

With `CCCCCCCN(CCCCCCC)CC(=O)NC(=O)c1ccccc1`, the growth inhibition in experiment [1] (setting [7]) was 29%; in experiment [1] (setting [8]), 99% (active); in experiment [1] (at 50.0 µM) it was 99.4% (active); in experiment [2] (setting [7]), 21%; in experiment [2] (setting [8]), 98% (active); in experiment [2] (at 50.0 µM), 97.2% (active). Moreover, the growth inhibition is 23% in experiment [3] (setting [7]); 99% (active) in experiment [3] (setting [8]); 99.5% (active) in experiment [3] (at 50.0 µM); 33% in experiment [4] (setting [7]); 99% (active) in experiment [4] (setting [8]); 96.8% (active) in experiment [4] (at 50.0 µM). The growth inhibition in experiment [5] (setting [7]) was 43%; in experiment [5] (setting [8]), 99% (active); in experiment [5] (at 50.0 µM), 99.3% (active); in experiment [6] (setting [7]) it was 26%; in experiment [6] (setting [8]) it was 99% (active); in experiment [6] (at 50.0 µM), 99.3% (active).
